SMILES strings stand for the structures. Hit rate of the full screen: of about 69,000 compounds, about 8,600 (12%) showed an effect of 50% or more. For the sample, strong results were picked, then their nearest neighbours and some compounds at random.

The subject of the test is Plasmodium berghei. Put plainly: Screen against P. berghei liver stage (PbLuc), transformed with Luciferase, at 10uM. It is filed as functional, HepG2. The following applies: tested at 10 uM.
In the case of `CC(C)c1nnc(NC(=O)N2CCCC2c2ccncc2)s1` (stereo not given), the INHIBITION turned out to be -32.3%.

With `Cc1ccc2c(n1)N(Cc1cccnc1)CCN(C(=O)C1CCC1)C2`, the INHIBITION came out at 32.4%.

Turning to `CC(NC(=O)CSCC#N)c1ccc(F)cc1` (stereo not given), the INHIBITION is listed as -13.3%.

Take `COC(=O)c1cc(C(=O)N2CCCC(C)C2)n(-c2ccccc2)n1` (stereo not given): the INHIBITION was 8.5%.

With `CCN1CCC(N2CCC(C(=O)N(C)C)CC2)CC1`, the INHIBITION is given as 15.6%.

For the compound `CCNc1ncc(C(=O)NCC2OCCc3ccccc32)cn1` (stereo not given), the INHIBITION is 41.5%.

For `O=C1CC[C@H]2[C@H](CCN2c2ncc(F)cn2)N1c1cccnc1`, the INHIBITION is recorded as 0.542%.

For the compound `O=C(N1CCOCC1)N1CCc2ncc(CN3CCCCC3)n2CC1`, the INHIBITION was determined as 15.9%.

Consider `CCn1nc(C)cc1C(=O)OCCNc1ncnc2ccccc12`, for which the INHIBITION is on record as 83.2%.

As for `Cc1nn(C)c2c(N3CCN(C(=O)C(C)C)CC3)ncnc12`, the INHIBITION was found to be 10.1%.

As for `COc1ccc(CC2(C(=O)O)CCN(c3nc(C)ncc3C)CC2)cc1`, the INHIBITION came to -1.25%.

In the case of `Cc1cc(NC(=O)c2nn(C3CCS(=O)(=O)C3)c3c2CCCC3)no1` (stereo not given), the INHIBITION is reported as 26.7%.

As for `N#Cc1ncn(CC(=O)N2CCCC2c2cccs2)n1` (stereo not given), the INHIBITION is reported as 23.3%.

For `CCOC(=O)N[C@H]1C[C@@H](C(=O)NCCc2cccc(Cl)c2)N(C)C1`, the INHIBITION is listed as 55%.

As for `Cc1cc(C(=O)N2CCCC(c3nncn3C)C2)no1` (stereo not given), the INHIBITION came to 36.5%.

In the case of `COc1ccc(CCC(=O)N2CCNCC2C(=O)N2CCOCC2)cc1` (stereo not given), the INHIBITION turned out to be 30.3%.

Consider `CN1CCC(NC(=O)C2CN(c3cncnc3)CCO2)CC1` (stereo not given), for which the INHIBITION came out at 14.7%.

As to `CNC(=O)[C@H]1C[C@@H]2CCN(c3nnc(C)s3)C[C@@H]2O1`, the INHIBITION is listed as 21.8%.

Take `CC(NC(=O)c1nc(=O)[nH][nH]1)c1ccc(OCC2CC2)c(F)c1` (stereo not given): the INHIBITION came to 5.53%.

Take `O=C(CN1CC(c2nc(Cc3ccccc3)no2)C1)NCC1CCCO1` (stereo not given): the INHIBITION turned out to be 2.55%.

`CC(C)CN1CCS(=O)(=O)[C@@H]2CCN(S(=O)(=O)c3ccccc3)CC[C@@H]21`: the INHIBITION was determined as 8.85%.

As for `Cc1ccoc1C(=O)N1CCCN(Cc2cnn(C)c2)CC1`, the INHIBITION is recorded as 15.6%.

On to `Cc1ccn(-c2cccc(C(=O)N3CCCC(n4ccnc4C)C3)c2)n1` (stereo not given), for which the INHIBITION worked out at 44.8%.

With `CC(C)N1CCN(C(=O)c2ccc(Cn3ccccc3=O)o2)CC1`, the INHIBITION was found to be 14.115%.

With `O=S(=O)(c1cn[nH]c1)N1CCCC1c1cc[nH]n1` (stereo not given), the INHIBITION amounted to -12.9%.

For the compound `Cc1ccnc(NC(=O)c2cccc(OCc3nnnn3C)c2)c1`, the INHIBITION is listed as 39.8%.

Consider `c1cncc(O[C@H]2COCCN(CC3CC3)C2)c1`, for which the INHIBITION is given as 12.4%.

Consider `Cc1ccc(OCCCNC(=O)C(C)Sc2nncn2C)cc1` (stereo not given), for which the INHIBITION is 50.8%.

Take `O=C1NC2(CCNCC2)CC1c1cccnc1` (stereo not given): the INHIBITION worked out at 52.3%.

Take `CC(=O)N1CCCC(Cc2cncc(Br)c2)C1` (stereo not given): the INHIBITION is 44.1%.

For `CSCC(C)(O)CNS(=O)(=O)Cc1ccc(F)cc1` (stereo not given), the INHIBITION was 33.7%.

Take `Cc1[nH]n(C)c2nc(=O)cc(C(F)(F)C(F)(F)F)c1-2`: the INHIBITION is 76.3%.

Take `COCc1cccc(CNC(=O)c2c(C)noc2C(C)C)c1`: the INHIBITION is 42.9%.

Consider `CCCC(O)CN1CCC(=O)N(CCOC)Cc2ccccc21` (stereo not given), for which the INHIBITION worked out at 6.34%.

On to `CC1CCCN(Cc2cccc(C(=O)Nc3nccs3)c2)C1` (stereo not given), for which the INHIBITION was -37.8%.

As to `Cc1ccc(CN2CCC(n3cc(C(O)c4ccccc4)nn3)CC2)o1` (stereo not given), the INHIBITION was determined as 48.5%.

For `CCc1nc(C(=O)N2CCN(CC)CC2)nn1-c1ccccc1Cl`, the INHIBITION was found to be 4.52%.

As for `Cc1nc2sccn2c1C(=O)N1CCc2[nH]cnc2C1`, the INHIBITION amounted to 58.3%.

In the case of `CCN1CCN(c2nsc(-c3cccnc3)c2C#N)CC1`, the INHIBITION is reported as 36.6%.

Regarding `CS(=O)(=O)N1CCOCC12CCN(c1nncs1)CC2`, the INHIBITION stood at 26.5%.

`OC1(CNCCCN2CCc3ccccc32)CCNC1` (stereo not given): the INHIBITION came out at 30.7%.

As for `Fc1cnc(N2C[C@@H]3C[C@@H](c4nc(C5CC5)cs4)O[C@@H]3C2)nc1`, the INHIBITION is on record as 62.3%.

For `Cn1nccc1CCC(=O)N1CCC(c2cnccn2)CC1`, the INHIBITION was found to be 54.4%.

Turning to `Cc1[nH]c(=O)[nH]c(=O)c1CN1CCCC(CCc2ccccc2)C1` (stereo not given), the INHIBITION was -38.2%.

In the case of `CCN(Cc1ccncc1)Cc1cn(-c2ccccc2)nn1`, the INHIBITION is given as 5.33%.

For the compound `Cc1cc(NC(=O)N2CCCC2C(=O)NC2CC2)c2ncccc2c1` (stereo not given), the INHIBITION amounted to 22.6%.

Regarding `O=c1[nH]cnc2c1CCN(S(=O)(=O)c1ccc(OC(F)(F)F)cc1)C2`, the INHIBITION is on record as -10.1%.

Regarding `O=C(CN1C(=O)CCNC1=O)N1CCOC(c2ccc(Cl)c(Cl)c2)C1` (stereo not given), the INHIBITION is -52.2%.

As to `CN(C)c1ccc(C(=O)N2CCCC(n3cccn3)C2)nn1` (stereo not given), the INHIBITION was 3.15%.

For `Cc1cnc(Nc2cccc(C3CCCN3C(=O)CO)n2)s1` (stereo not given), the INHIBITION was -0.902%.

With `CCC(C)NC(=O)c1nnn(-c2cccc3c2CCN(C)C3)c1C` (stereo not given), the INHIBITION is listed as 51.7%.

Consider `CSC1(CNC(=O)N(C)Cc2ccc(Cl)s2)CCOCC1`, for which the INHIBITION amounted to 19.1%.

For the compound `CCn1cc2c(n1)CN(Cc1ccncc1)CC2COCC1CC1` (stereo not given), the INHIBITION turned out to be 40.9%.

Take `COc1cccc(C(=O)N2CCN(C(=O)CCn3ccnc3)CC2)c1`: the INHIBITION was determined as 55%.

On to `CC(c1cccc(S(N)(=O)=O)c1)N(C)CCOC(C)(C)C` (stereo not given), for which the INHIBITION is on record as -27.8%.

Source of the values: ChEMBL document CHEMBL4513216, “Probing the Open Global Health Chemical Diversity Library for Multistage-Active Starting Points for Next-Generation Antimalarials” (ACS Infect Dis, 2020).
